NPC1 prom act: NPC1 promoter activation. Huh7 NPC1 promoter luciferase reporter, 24 h. Potency, µM (highest dose often 9.22 µM), for inactives: at the top dose activation, hits mostly activators. AID 485313. 320,000 compounds, 2.4% hits; note: % of control where 0% means no effect; nearly all actives have a fitted effect of over 60% in size
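Luciferase expression driven by the NPC1 promoter was measured in stably transfected Huh7 cells after a 24 h compound incubation, using a luciferase reagent and a luminescence read.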
SMN2 splice enh: increases expression of the SMN2 splice variant; HEK293 SMN2-luciferase splicing reporter, luminescence, 30-36 h; Potency, µM (titrated, usually from 46.1 µM), inactives show at the top dose activity change, positive = activation, usual class: activators; 210,000 compounds, 2.8% hits; AID 1458; note: % of control where 0% means no effect; nearly all actives have a fitted effect of over 55% in size
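qHTS luciferase splicing reporter: luminescence rises when SMN2 exon 7 is included in transfected HEK293 cells. Compound exposure lasted 30-36 h at 37C, with 4.5 mM final sodium butyrate as control, followed by a ONE-Glo read.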
FLuc counter: counter-screen for miR-21 project: firefly luciferase inhibitors or activators | purified FLuc, Km substrates, luminescence inhibition | Potency, µM (titrated, usually from 57.5 µM), for the others: top-dose activity change, negative = inhibition, most hits filed as inhibitors | 360,000 compounds, 6.9% hits | AID 588342;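 note: plate controls were vehicle for no effect and reference inhibitor for full effect; nearly all actives have a fitted effect of over 55% in size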
Target sequence (P08659 whole entry, looked up): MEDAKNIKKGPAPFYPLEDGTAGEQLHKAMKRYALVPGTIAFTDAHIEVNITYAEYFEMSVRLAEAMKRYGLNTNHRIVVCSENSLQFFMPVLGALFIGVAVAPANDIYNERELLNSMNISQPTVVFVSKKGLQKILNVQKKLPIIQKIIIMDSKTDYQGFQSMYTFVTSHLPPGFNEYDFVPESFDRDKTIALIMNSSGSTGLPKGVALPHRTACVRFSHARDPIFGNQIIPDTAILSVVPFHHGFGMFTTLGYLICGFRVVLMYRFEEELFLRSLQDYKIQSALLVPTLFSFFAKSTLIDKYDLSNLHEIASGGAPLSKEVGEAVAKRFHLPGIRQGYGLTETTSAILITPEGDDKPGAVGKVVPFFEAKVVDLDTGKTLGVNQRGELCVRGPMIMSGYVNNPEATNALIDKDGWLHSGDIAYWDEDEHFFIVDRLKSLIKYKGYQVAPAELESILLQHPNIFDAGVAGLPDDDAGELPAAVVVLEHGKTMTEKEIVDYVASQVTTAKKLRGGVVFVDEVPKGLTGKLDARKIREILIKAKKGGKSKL
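Biochemical qHTS of compounds, final roughly 60 µM downward over six points, against 10 nM purified firefly luciferase using Km concentrations of substrates (10 uM D-luciferin, 10 uM ATP) in Tris acetate pH 7.5 buffer; luminescence output.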
ELG1 genotoxic: induces genotoxicity in HEK293T cells with luciferase-tagged ELG1; Potency, µM (top dose mostly 46 µM), inactives show top-dose activity change, positive = activation, most hits filed as activators; 330,000 compounds, 1.3% hits; HEK293T ELG1-luciferase reporter, luminescence, 16 h; note: % of control where 0% means no effect; nearly all actives have a fitted effect of over 60% in size
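HEK293T cells expressing luciferase-tagged ELG1 were treated with compound or DMSO for 16 hr at 37°C. Luciferase activity was then read after 30 min with ONE-Glo at room temperature; rising signal flags genetic stress.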
Rab9 promoter act: activators of Rab9 promoter; Huh7 Rab9 promoter-luciferase reporter, luminescence, 24 h; Potency, µM (titrated, usually from 9.22 µM), inactives show at the highest dose activation, negative = inhibition, hits mostly activators; 320,000 compounds, 2.8% hits; AID 485297; note: % of control where 0% means no effect; nearly all actives have a fitted effect of over 60% in size
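Cell-based reporter: Huh7 stable for Rab9 promoter-driven luciferase, plated in reduced-serum medium with 10% FBS at 1500 cells/well, compound-treated 24 h at 37 °C, luminescence read after 10 min reagent.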
ELG1 repair inh: ELG1-dependent DNA repair inhibition; HEK293T ELG1-luciferase reporter, luminescence, 16 h; DNA damage induced by 5-fluorouridine; Potency, µM (top dose mostly 46.1 µM), without a hit: top-dose activity change, negative = inhibition, usual class: inhibitors; 330,000 compounds, 2.3% hits; note: % is set by controls: 0 for no effect and ±100 for the full control effect; nearly all actives have a fitted effect of over 55% in size
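Step one: seed 2,000 cells per well. Step two: pin-transfer compound or DMSO alongside 5-fluorouridine. Step three: incubate 16 hr, 37 °C, 5% CO2. Step four: add ONE-Glo, wait 30 min, read luminescence.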
Numbers without * were called inactive; ? = inconclusive; . = no result shown; [ ] = dose if it differs, or a comment. Hits are enriched below; roughly 9.3% of the tested compounds scored in any of these assays. Calls come from the whole dose curve; as a rule, active = well fitted curve in the direction sought with a large enough effect; inconclusive = small, poorly fitted or top-dose-only effect, or another doubt; inactive = no such curve, though single readings can be large; an effect the other way counts as inactive or inconclusive. Potency is the fitted concentration of half-maximal effect.

SMILES | NPC1 prom act | SMN2 splice enh | FLuc counter | ELG1 genotoxic | Rab9 promoter act | ELG1 repair inh
Cc1c(C)n(Cc2ccccc2)c2ccc(C(=O)NCc3ccc(OC(C)C)cc3)cc12 | . | . | -8% | . | . | .
COc1ccc2nc(NC(=O)CN3C(=O)NC4(CCCC4)C3=O)sc2c1 | 2% | . | 12µM* | 0% | -1% | ?
Fc1ccc(C2=Nc3cccc4cccc(c34)N2)cc1 | 16% | -14% | 15µM* | 1% | ? | -4%
COc1cc2c(cc1OC)C(c1ccc(-c3cc(Cl)ccc3Cl)o1)=NCC2 | -2% | -15% | 1% | -26% | -24% | ?
CCC(C)c1ccc(OCC(=O)Nc2cccc(-c3nc4ncccc4o3)c2)cc1 (configuration not stated) | . | 3% | 7.6µM* | . | . | .
Cc1cccc(NC(=S)NC(=O)c2ccc(Br)o2)c1C | 7% | 5% | ? | 8% | 1% | ?
CN(C)S(=O)(=O)c1ccc(C(=O)OCC(=O)c2ccc3c(c2)NC(=O)CO3)cc1 | -1% | . | 0% | 1% | 0% | 20%
COc1cc(/C=C/c2noc(-c3ccccc3O)n2)ccc1OC(C)=O | ? | . | 12µM* | 13µM* | ? | ?
COCCn1c(C)cc(C(=O)CSc2ccc(NC(C)=O)cc2)c1C | ? | -42% | ? | ? | 2µM* | ?
CCCN1CCN(CCCNC(=O)c2ccc3c(c2)sc2nc(-c4ccc(OCC)cc4)cn23)CC1 | . | -94% | 11µM* | . | . | .
Cc1ccc(NNC(=O)C(O)(c2cccc(C(F)(F)F)c2)c2cccc(C(F)(F)F)c2)cc1 | -1% | -70% | 2% | -4% | -6% | 18µM*
COc1ccccc1N=C1NC(=O)/C(=C/c2ccc(N(C)C)cc2)S1 | -11% | . | 1.1µM* | ? | 4% | ?
C=CCn1c(SCc2ccccc2Cl)nnc1-c1sc2nc(C)cc(C)c2c1N | 0% | . | 0% | -6% | -11% | 21µM*
C=C(CC1([C@@H](NP(=O)(c2ccccc2)c2ccccc2)[C@H]2C[C@@H]2CCCC)CC1)c1cccc(OC)c1 | . | -13% | . | . | . | .
CCN(CC)S(=O)(=O)c1ccc2c(c1)N(CC(=O)N1CCN(c3ccccc3F)CC1)C(=O)CO2 | . | 13% | -2% | . | . | .
COc1cc(OC)cc(C(=O)N2CCC(C(=O)c3ccc(F)cc3)CC2)c1 | -1% | . | 0% | -2% | -3% | 3%
Cc1cc(Cl)ccc1N(CC(=O)N=Nc1c(O)[nH]c2ccccc12)S(C)(=O)=O | 1% | 13% | 4% | -6% | -10% | -3%
Cc1ccc(NS(=O)(=O)c2ccc3c(c2)c(=O)n(C)c(=O)n3C)cc1F | 1% | -45% | 3% | -10% | 1% | ?
O=c1nc2sc3ccccc3n2c(=O)n1-c1ccc(Cl)c(Cl)c1 | . | 2% | -4% | . | . | .
O=C(OCc1ccc(COC(=O)c2ccccn2)cc1)c1ccccn1 | -2% | 0% | 4%[2.3 µM] | 1% | -5% | 1%
CCCC(C)NC(=O)c1ccc(-c2ccccc2)cc1 (configuration not stated) | ? | . | ? | ? | 1.8µM* | ?
COCCN1Cc2cccc(C(=O)Nc3ccc(C)cc3)c2C1=O | -5% | . | ? | 0% | -3% | -15%
CCOC(=O)CC(=O)CSc1nccc(-c2cccnc2)n1 | 10% | . | -1% | -13% | -3% | ?
CCOc1ccc(NC(=O)Nc2ccc3c(c2)nc(C)n3C)cc1 | 2% | . | ? | 5% | 13% | 21%
O=C(CSc1n[nH]c(-c2ccccc2O)n1)N1CCOCC1 | 5% | 18% | 19µM* | 8% | 27% | ?
O=C(CSc1nnc2scc(-c3ccccc3)n12)NCc1ccc2c(c1)OCO2 | 2% | ? | 3% | -4% | -5% | -1%
CCN(CC)c1ccc(/C=N/N=C(N)N)c(O)c1 | -11% | -37% | -5% | 10% | -19% | -10%
Cc1ccc(OCc2cc(C(=O)N(C)CCc3ccccn3)no2)cc1C | ? | . | 13µM* | 10%[9.26 µM] | 3.5µM* | ?

Compound activity from PubChem BioAssay.
